Assay results published in PubChem BioAssay (NCATS).
Inconclusive results are not listed. Activity calls are given as the source filed them. Unless noted, calls come from the whole dose curve; as a rule, active = well fitted curve in the direction sought with a large enough effect; inconclusive = small, poorly fitted or top-dose-only effect, or another doubt; inactive = no such curve, though single readings can be large; an effect the other way counts as inactive or inconclusive.

What was measured:
[1] = qHTS assay for small molecule disruptors of the mitochondrial membrane potential - 1 hr assay (AID 651754; calls by dose curve; note: % is set by controls: 0 for no effect and ±100 for the full control effect; nearly all actives have a fitted effect of over 35% in size)
Method in brief: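 Mitochondrial potential in living HepG2 cells after 1 hr compound treatment at 37C was read with Mito-MPS dye added for a further 30 min. Red aggregate and green monomer fluorescence were measured; loss of potential leaves dye as cytoplasmic monomers.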

[2] = qHTS assay for small molecule disruptors of the mitochondrial membrane potential - 5 hr assay (AID 651755; calls by dose curve; note: % is set by controls: 0 for no effect and ±100 for the full control effect; nearly all actives have a fitted effect of over 40% in size)
Method in brief: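 Seed HepG2 overnight, add compound, incubate 5 hr at 37C and 5% CO2, stain 30 min with Mito-MPS, then measure monomer (490/535 nm) and aggregate (540/590 nm) fluorescence.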

[3] = target: Tumor necrosis factor (Homo sapiens) (UniProt P01375); assay: qHTS assay to identify small molecules that stimulate Tumor Necrosis Factor-alpha (TNF-alpha) secretion (AID 651757; active = well fitted curve in the direction sought with a large enough effect in the signal ratio; the % refers to the signal ratio; note: 0% is about no effect)
Method in brief: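 Secreted TNF-alpha quantified by TR-FRET sandwich of two labeled anti-TNF-alpha antibodies, incubated 3 hr at room temperature. Preceded by 17 hr, 37 C compound treatment of THP-1 cells at 3000 cells/well.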

[4] = qHTS assay to identify small molecules that stimulate interleukin-8 (IL-8) secretion (AID 651758; active = well fitted activation curve with a large enough effect in the signal ratio; the % refers to the signal ratio; note: 0% is about no effect)
Method in brief: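 Quantitative HTS in THP-1 monocytic cells at 2000 cells per well, with 16 hrs compound incubation at 37 C. IL-8 in the medium was then quantified by HTRF immunoassay, read after 1-3 hrs at room temperature.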

[5] = qHTS assay for environmental chemicals that activate the Aryl hydrocarbon Receptor (AhR) signaling pathway (AID 651777); conditions: 1A2-DRE human hepatoma cells, luciferase, 24 h; activation: active compounds read high; note: % of control where 0% means no effect; nearly all actives have a fitted effect of over 15% in size
Method in brief: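 Luminescence read-out: One-Glo added for 30 min at RT after 24 hr compound treatment (37 C, 5% CO2) of human hepatoma cells expressing a DRE/CYP1A2 promoter–luciferase reporter; increased signal indicates AhR activation.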

[6] = target: Nuclear receptor ROR-gamma (Homo sapiens) (UniProt P51449); assay: qHTS assay for small molecule antagonists of the retinoid-related orphan receptor gamma (ROR-gamma) signaling pathway (AID 651802);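 note: CHO cells with doxycycline-induced ROR-gamma expression; luciferase reporter luminescence driven by ROR response element; series mostly up to about 92 µM; % is set by controls: 0 for no effect and ±100 for the full control effect; nearly all actives have a fitted effect of over 60% in size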
Method in brief: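 Luminescence (One-Glo, 30 min RT) measured 16 h after compound addition and doxycycline induction at 37C. Reporter: RORE-luciferase under TET-inducible ROR-gamma in CHO cells.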

[7] = qHTS assay for small molecule agonists of the antioxidant response element (ARE) signaling pathway measured by Nrf2-dependant transcriptional activity (AID 720636; active = well fitted curve in the direction sought with a large enough effect in the repeat runs; an effect the other way counts as inactive or inconclusive;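 note: HepG2 cells with an ARE-driven luciferase reporter; % of control where 0% means no effect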)
Method in brief: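 HepG2 ARE-luc reporter line, 1% dialyzed FBS; 6 hr attachment at 37 C, compound pinned in, 16 hr at 37 C/5% CO2; ONE-Glo, 30 min RT, luminescence read.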

[8] = qHTS assay for small molecule antagonists of the retinoid-related orphan receptor gamma (ROR-gamma) signaling pathway - cell viability counter screen (AID 720652; active = well fitted curve in the direction sought with a large enough effect in the repeat runs; an effect the other way counts as inactive or inconclusive;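 note: CHO reporter cells with doxycycline-induced ROR-gamma expression; series mostly up to about 92 µM; compound exposure lasted 16 hr before ATP read; % is set by controls: 0 for no effect and ±100 for the full control effect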)
Method in brief: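 Cytotoxicity counter screen: intracellular ATP (CellTiter-Glo luminescence) measured in the doxycycline-induced CHO RORE-luciferase reporter line after 16 hr compound exposure at 37 C, 5% CO2.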

[9] = qHTS assay for small molecule agonists of the antioxidant response element (ARE) signaling pathway measured by Nrf2-dependant transcriptional activity - cell viability counter screen (AID 720653; active = well fitted curve in the direction sought with a large enough effect in the repeat runs; an effect the other way counts as inactive or inconclusive; note: % is set by controls: 0 for no effect and ±100 for the full control effect); conditions: ARE-bla HepG2 viability, CellTiter-Glo ATP luminescence, 16 h; active compounds read low
Method in brief: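 ARE-bla HepG2 cells (2,000/well) rested 5 hrs at 37C/5% CO2, then exposed to compounds in DMSO for 16 hrs. Viability was read in the same wells as intracellular ATP by luminescence, 30 min at room temperature after reagent addition.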

[10] = qHTS assay for cell viability of HEK293 cells (AID 743288); conditions: ATP luminescence (CellTiter-Glo), 18 h, active compounds read low; note: % is set by controls: 0 for no effect and ±100 for the full control effect; nearly all actives have a fitted effect of over 50% in size
Method in brief: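 After 18 h compound exposure at 37 C, parental HEK293 cells (2,000/well) are lysed with CellTiter-Glo and luminescence is read following 30 min at room temperature.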

[11] = qHTS assay for cell viability of the p53RE-bla HCT-116 cell line (AID 743292); note: % is set by controls: 0 for no effect and ±100 for the full control effect; nearly all actives have a fitted effect of over 55% in size
Method in brief: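 Luminescent ATP quantitation (CellTiter-Glo) served as the viability read-out; reagent was added after 16 h compound exposure at 37 C and read after 30 min at room temperature. Cells: p53RE-bla HCT-116, 4,000 per well.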

[12] = target: Nuclear receptor subfamily 1 group I member 2 (Rattus norvegicus) (UniProt Q9R1A7); assay: qHTS assay for small molecule activators of the rat pregnane X receptor (rPXR) signaling pathway (AID 651751; call rule not given here; note: 0% is about no effect); conditions: rPXR reporter cells, luciferase (One-Glo), 24 h
[13] = qHTS assay for small molecule activators of the human pregnane X receptor (PXR) signaling pathway (AID 720659; call rule not given here; note: 0% is about no effect)
[14] = target: Peroxisome proliferator-activated receptor alpha (Homo sapiens) (UniProt Q07869); assay: qHTS assay for small molecule agonists of the peroxisome proliferator-activated receptor alpha (PPARalpha) signaling pathway (AID 651778); conditions: PathHunter PPARalpha complementation, chemiluminescence, 6 h; active compounds read high; note: % of control where 0% means no effect
Method in brief: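 Cells plated at 2,000/well and held overnight at 37 C, 5% CO2, then compound added by pin tool for 6 hr; after PathHunter detection reagent and 60 min at room temperature, chemiluminescence from enzyme complementation was read.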

Sequence of Nuclear receptor ROR-gamma (Homo sapiens) (P51449 whole entry, looked up): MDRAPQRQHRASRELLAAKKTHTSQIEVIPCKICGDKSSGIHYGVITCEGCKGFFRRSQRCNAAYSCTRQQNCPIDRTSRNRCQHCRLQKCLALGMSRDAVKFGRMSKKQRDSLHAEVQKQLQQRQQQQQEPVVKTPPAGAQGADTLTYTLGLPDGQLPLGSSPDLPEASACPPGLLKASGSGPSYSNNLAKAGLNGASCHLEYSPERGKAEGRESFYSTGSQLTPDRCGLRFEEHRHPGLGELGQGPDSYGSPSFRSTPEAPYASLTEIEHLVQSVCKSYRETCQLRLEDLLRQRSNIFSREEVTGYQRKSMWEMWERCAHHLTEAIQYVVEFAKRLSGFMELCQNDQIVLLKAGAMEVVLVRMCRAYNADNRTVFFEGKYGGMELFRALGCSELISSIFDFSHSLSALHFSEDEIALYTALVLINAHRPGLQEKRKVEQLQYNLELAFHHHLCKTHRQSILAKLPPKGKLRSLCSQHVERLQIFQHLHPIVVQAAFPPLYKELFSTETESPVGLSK
Sequence of Tumor necrosis factor (Homo sapiens) (P01375 whole entry, looked up): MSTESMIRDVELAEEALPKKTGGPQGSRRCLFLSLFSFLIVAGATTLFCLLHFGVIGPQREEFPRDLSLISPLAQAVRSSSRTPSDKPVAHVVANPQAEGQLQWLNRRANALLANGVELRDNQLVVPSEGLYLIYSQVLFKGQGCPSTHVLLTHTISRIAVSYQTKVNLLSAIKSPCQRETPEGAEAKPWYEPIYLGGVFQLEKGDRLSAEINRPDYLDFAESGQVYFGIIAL
Sequence of Nuclear receptor subfamily 1 group I member 2 (Rattus norvegicus) (Q9R1A7 whole entry, looked up): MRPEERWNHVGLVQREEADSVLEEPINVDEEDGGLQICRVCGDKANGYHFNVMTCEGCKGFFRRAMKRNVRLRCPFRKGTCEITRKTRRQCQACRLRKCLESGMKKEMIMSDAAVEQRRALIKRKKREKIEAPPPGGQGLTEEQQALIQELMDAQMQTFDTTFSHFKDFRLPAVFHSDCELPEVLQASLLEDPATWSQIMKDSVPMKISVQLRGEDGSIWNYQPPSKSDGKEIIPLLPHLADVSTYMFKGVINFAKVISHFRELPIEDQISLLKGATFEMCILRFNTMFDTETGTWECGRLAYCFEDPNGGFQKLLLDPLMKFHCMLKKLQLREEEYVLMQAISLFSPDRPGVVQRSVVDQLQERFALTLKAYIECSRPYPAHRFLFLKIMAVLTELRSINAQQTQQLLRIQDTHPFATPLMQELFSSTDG
Sequence of Peroxisome proliferator-activated receptor alpha (Homo sapiens) (Q07869 whole entry, looked up): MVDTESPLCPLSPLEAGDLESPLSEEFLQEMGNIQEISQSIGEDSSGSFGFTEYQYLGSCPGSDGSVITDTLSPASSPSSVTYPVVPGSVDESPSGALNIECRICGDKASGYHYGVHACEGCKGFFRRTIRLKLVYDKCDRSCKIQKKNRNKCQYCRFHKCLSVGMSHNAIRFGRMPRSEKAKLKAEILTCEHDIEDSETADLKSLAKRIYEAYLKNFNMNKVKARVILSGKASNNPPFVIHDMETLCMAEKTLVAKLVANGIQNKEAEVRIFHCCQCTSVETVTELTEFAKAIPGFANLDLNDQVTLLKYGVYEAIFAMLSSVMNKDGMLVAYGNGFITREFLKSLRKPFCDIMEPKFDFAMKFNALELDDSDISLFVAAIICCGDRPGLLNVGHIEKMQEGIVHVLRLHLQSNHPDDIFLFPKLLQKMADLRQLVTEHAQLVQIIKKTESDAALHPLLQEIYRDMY

Nc1ccc(F)cc1F
inactive: Potency [1] | Potency [2] | Potency [3] | Potency [4] | activation [5] -1.74% | Potency [6] | outcome [7] | Potency [8] | max response [9] -3.09% | max response [10] -2.02% | Potency [11] | max response [12] 3.66% | outcome [13]

CC(=O)c1ccccc1[N+](=O)[O-]
inactive: Potency [1] | Potency [2] | Potency [3] | Potency [4] | activation [5] -0.15% | max response [14] -1% | Potency [6] | outcome [7] | Potency [8] | max response [9] -1.99% | max response [10] 7.31% | Potency [11] | max response [12] 1.69% | outcome [13]

Cc1ccc(CO)cc1
inactive: Potency [1] | Potency [2] | Potency [3] | Potency [4] | activation [5] -1.15% | max response [14] 4.64% | Potency [6] | outcome [7] | Potency [8] | max response [9] -0.358% | max response [10] 9.52% | Potency [11] | max response [12] 4.72% | outcome [13]

O=C(O)c1ccc(Cl)c(Cl)c1
inactive: Potency [1] | Potency [2] | Potency [3] | Potency [4] | activation [5] 1.84% | Potency [6] | outcome [7] | Potency [8] | max response [9] -1.66% | max response [10] 1.65% | Potency [11] | max response [12] -0.362% | outcome [13]

Cc1ccc2ccccc2c1[N+](=O)[O-]
inactive: Potency [1] | Potency [2] | Potency [3] | Potency [4] | activation [5] 1.24% | max response [14] 5.72% | Potency [6] | outcome [7] | max response [9] 14.1% | max response [10] 1.17% | Potency [11] | max response [12] -2.23% | outcome [13]

CC(C)=C1CCC(C)CC1=O (configuration not stated)
inactive: Potency [1] | Potency [2] | Potency [3] | Potency [4] | activation [5] -0.665% | Potency [6] | outcome [7] | Potency [8] | max response [9] 3.25% | max response [10] 10.3% | Potency [11] | max response [12] -2.32% | outcome [13]

Nc1nc2ccccc2[nH]1
inactive: Potency [1] | Potency [2] | Potency [3] | Potency [4] | activation [5] 11.9% | max response [14] -2.62% | outcome [7] | Potency [8] | max response [9] -4.79% | max response [10] -5.2% | Potency [11] | max response [12] 10.8% | outcome [13]

Cc1ccc(C(C)(C)C)cc1
inactive: Potency [1] | Potency [2] | Potency [3] | Potency [4] | activation [5] -0.334% | max response [14] 3.18% | Potency [6] | outcome [7] | Potency [8] | max response [9] -0.19% | max response [10] 1.5% | Potency [11] | max response [12] -0.498% | outcome [13]

ICCc1ccccc1
inactive: Potency [1] | Potency [2] | Potency [3] | Potency [4] | activation [5] 3.65% | max response [14] -1.29% | Potency [6] | outcome [7] | Potency [8] | max response [9] 3.37% | max response [10] -14.1% | Potency [11] | max response [12] -1.67% | outcome [13]

CCCCCCCCN
inactive: Potency [1] | Potency [2] | Potency [3] | Potency [4] | activation [5] 1.65% | max response [14] -3.65% | Potency [6] | outcome [7] | Potency [8] | max response [9] 1.34% | max response [10] -5.63% | Potency [11] | max response [12] 0.0694% | outcome [13]

CC1CCC2CC1C2(C)C (configuration not stated)
inactive: Potency [1] | Potency [2] | Potency [3] | Potency [4] | activation [5] -0.275% | max response [14] -3.48% | Potency [6] | outcome [7] | Potency [8] | max response [9] 1.21% | max response [10] -8.03% | Potency [11] | max response [12] -2.72% | outcome [13]

Cc1cccc(C)c1
inactive: Potency [1] | Potency [2] | Potency [3] | Potency [4] | activation [5] 0.25% | max response [14] 1.06% | outcome [7] | Potency [8] | max response [9] 7.38% | max response [10] 7.2% | Potency [11] | max response [12] -3.48% | outcome [13]

O=C(O)CCSSCCC(=O)O
inactive: Potency [1] | Potency [2] | Potency [3] | Potency [4] | activation [5] -0.395% | max response [14] -1.98% | Potency [6] | outcome [7] | Potency [8] | max response [9] 0.366% | max response [10] -9.15% | Potency [11] | max response [12] -1.84% | outcome [13]

CCCCCCCCC/C=C/CC1CC(=O)OC1=O (configuration not stated)
inactive: Potency [1] | Potency [2] | Potency [3] | Potency [4] | activation [5] 0.696% | max response [14] 0.153% | outcome [7] | Potency [8] | max response [9] -4.85% | max response [10] 0.292% | Potency [11] | max response [12] -1.93% | outcome [13]

O=C(O)c1c(Cl)cccc1Cl
inactive: Potency [1] | Potency [2] | Potency [3] | Potency [4] | activation [5] -0.92% | max response [14] 0.175% | Potency [6] | outcome [7] | max response [9] -7.83% | max response [10] -0.226% | Potency [11] | max response [12] -2.07% | outcome [13]
